Measured values reported in PubChem BioAssay (NCATS).
Inconclusive results are not listed. Activity calls are given as the source filed them. Unless noted, the call rests on the fitted dose curve; in most records, active means well fitted curve in the direction sought with a large enough effect; inconclusive means small, poorly fitted or top-dose-only effect, or another doubt; inactive means no such curve, though single readings can be large; an effect the other way counts as inactive or inconclusive.

Assays:
[1] = target: Lysosomal acid glucosylceramidase (Homo sapiens) (UniProt P04062); test: Glucocerebrosidase-p2 (AID 348; in the data active means potency below about 10 µM; further: potency means the concentration at half of the fitted maximal effect); details: purified GBA, blue fluorogenic substrate, 40 min
Outline: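 Compounds titrated from 0.6 nM upwards against 0.2 nM enzyme in pH 5.9 citric acid/KH2PO4, taurocholate, tween-20; blue fluorogenic substrate 80 uM, 40 min room temperature, stopped and read Ex 365/Em 440 for AC50.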

[2] = AP1 Signaling Pathway (AID 357; active means well fitted curve in either direction with a large enough effect, not every such curve was filed as active;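 further: ME-180 reporter cells stimulated with EGF at its EC50 level; on the % scale 0 is the no-effect control and ±100 the full control effect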); details: ME-180 AP-1-bla reporter, EGF-induced, beta-lactamase ratio, 5 h; at 7.69 µM (top of the series) unless noted
Outline: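 AP-1-bla ME-180 cells, Opti-MEM + 0.5% dialyzed FBS, plated overnight 37 °C. Cpd titration + EC50 EGF, 5 h 37 °C. CCF4 2.5 h RT; ex 405, em 460/530 ratio → %activity, AC50.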

[3] = target: Cytochrome P450 1A2 (Homo sapiens) (UniProt P05177); test: p450-cyp1a2 (AID 410; calls by dose curve; further: potency means the concentration at half of the fitted maximal effect); details: recombinant CYP1A2, luciferin-ME demethylation, luminescence; series mostly up to 57 µM
Outline: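 20nM CYP1A2 with 100uM Luciferin-ME (at Km) in 100mM KPO4; compound preincubated 10 min, NADPH regeneration added, 60 min at room temperature. Luciferin quantified by luminescence after detection reagent; normalized to 57 uM furafylline.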

[4] = NFAT Signaling Pathway (AID 444; active means well fitted curve in either direction with a large enough effect, not every such curve was filed as active;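 further: carbachol stimulus at about its EC50 of 1 µM final; on the % scale 0 is the no-effect control and ±100 the full control effect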); details: Jurkat NFAT-bla M1, carbachol, beta-lactamase ratio, 5 h; at 7.69 µM (top of the series) unless noted
Outline: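 Jurkat cells with NFAT-driven β-lactamase reporter and co-expressed M1 receptor, stimulated with carbachol (final 1 uM, ~EC50), compound titration, 5 h at 37 °C. CCF4 loaded 1 h at RT; 460/530 nm ratio gave %activity and AC50.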

[5] = Stat Signaling Pathway (AID 446; active means well fitted curve in either direction with a large enough effect, not every such curve was filed as active;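 further: ME-180 cervical cancer cells given 40 pM IL-6 alongside compound; SIE-controlled beta-lactamase reporter measured as 460/530 nm FRET emission ratio; on the % scale 0 is the no-effect control and ±100 the full control effect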); details: ME-180 SIE beta-lactamase reporter, IL-6 stimulated, 5 h; at 7.69 µM (top of the series) unless noted
Outline: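 Screening format detects activators and inhibitors alike: ME-180 SIE-bla cells stimulated at 40 pM IL-6 for 5 hrs with compound, then dual-emission beta-lactamase read at 405 nm excitation.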

[6] = target: Glucocorticoid receptor (Homo sapiens) (UniProt P04150); test: GR-GFP Redistribution (AID 450;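 active means compounds whose dose series gives a full or clear partial fitted curve of increased nuclear translocation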; further: potency means the concentration at half of the fitted maximal effect); details: U2OS GR-GFP nuclear translocation, laser cytometry, 2 h
[7] = target: Glucocorticoid receptor (Homo sapiens) (UniProt P04150); test: GR-EFC Redistribution (AID 451; calls by dose curve; further: potency means the concentration at half of the fitted maximal effect); details: CHO-K1 GR-EFC translocation, beta-gal luminescence, 2 h
Outline: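 CHO-K1 cells expressing nuclear EA and GR-ED fragments of b-gal; compounds titrated up to 46 uM final, 2 h at 37 C. GR nuclear translocation read as complemented b-gal luminescence after 1 h RT detection.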

[8] = target: Mitogen-activated protein kinase 10 (Mus musculus) (UniProt Q61831); test: JNK3 AlphaScreen Assay (AID 530; active means well fitted curve in either direction with a large enough effect, not every such curve was filed as active;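 further: kinase came from lysate of stimulated human HepG2 cells; signal reports phosphorylation of biotinylated GST-cJun 1-79 at Ser73 with 10 µM ATP; on the % scale 0 is the no-effect control and ±100 the full control effect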); details: JNK3 lysate, c-Jun phosphorylation; series mostly up to 57.1 µM
Outline: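 Pre-activated (IL-1β/TNFα) JNK3 in HepG2 lysates phosphorylates biotin-GST-cJun(1-79), 10 uM ATP; anti-phospho-cJun(Ser73) AlphaScreen read at room temperature, pH 7.6 Tris buffer. Compounds pre-incubated 15 min as titrations.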

[9] = target: Cytochrome P450 3A4 (Homo sapiens) (UniProt P08684); test: qHTS Assay for Activators of Cytochrome P450 3A4 (AID 885); details: recombinant CYP3A4, Luciferin-PPXE luminescence, 60 min; series mostly up to 57.1 µM; further: nearly all actives have a fitted effect of over 65% in size
Outline: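 Steps: enzyme/substrate mix dispensed; compound added, 10 min RT; NADPH regeneration solution added, 60 min RT; luciferin detection buffer stops reaction; 20 min later luminescence measured.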

[10] = qHTS Assay for Lipid Storage Modulators (AID 1519; calls by dose curve); details: Drosophila S3 cells, BODIPY lipid droplet/cell ratio, laser cytometry, cells loaded with oleic acid; for activity change, negative = inhibition: at 57.5 µM (top of the series)
Outline: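 Cells seeded at 5,000 per well were treated with compounds over a concentration series and loaded with oleic acid (400 uM, as added). Lipid droplet fluorescence (488 nm excitation, 500-530 nm channel) was read by laser-scanning cytometry and normalized to 20 uM Triacsin C.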

[11] = target: Dual specificity protein kinase CLK4 (Homo sapiens) (UniProt Q9HAZ1); test: qHTS Assay for Inhibitors of CDC-like Kinase 4 (Kinase-Glo Assay) (AID 1770); details: recombinant Clk4, Kinase-Glo ATP depletion luminescence; series mostly up to 66.7 µM; further: nearly all actives have a fitted effect of over 65% in size; further: potency means the concentration at half of the fitted maximal effect
Outline: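 25 nM Clk4 with 100 uM RS repeat peptide and 1 uM ATP (final) in Tris pH7.5, 10 mM MgCl2, 4.5 h at room temperature. Remaining ATP measured by Kinase-Glo luciferase luminescence.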

[12] = target: Dual specificity protein kinase CLK4 (Homo sapiens) (UniProt Q9HAZ1); test: qHTS Assay for Inhibitors of CDC-like Kinase 4 (ADP-Glo Assay) (AID 1771); details: recombinant CLK4, ADP-Glo luminescence; series mostly up to 80 µM; further: nearly all actives have a fitted effect of over 70% in size; further: potency means the concentration at half of the fitted maximal effect
Outline: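 25 nM Clk4 with 100 uM RS repeat peptide and 1 uM ATP (final) in buffer with 2 mM MgCl2, 0.5 mM EGTA, 2.5 mM DTT, 0.01% Triton X-100; 1 h at room temperature; ADP-Glo luminescence for ADP formed.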

[13] = target: Dual specificity protein kinase CLK4 (Homo sapiens) (UniProt Q9HAZ1); test: qHTS Assay for Inhibitors of CDC-like Kinase 4 (ADP-FP Assay) (AID 1795); details: Transcreener ADP fluorescence polarization; series mostly up to 50 µM; further: nearly all actives have a fitted effect of over 60% in size; further: potency means the concentration at half of the fitted maximal effect
Outline: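 Recombinant Clk4 (6.25 nM) phosphorylated 100 uM RS repeat peptide with 1 uM ATP in 25 mM Tris pH 7.5, 10 mM MgCl2, 0.5 mM EGTA, 2.5 mM DTT, 0.01% Triton X-100 for 1 h. ADP was detected by Transcreener ADP2 competitive fluorescence polarization after 30 min at room temperature.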

[14] = target: Ubiquitin carboxyl-terminal hydrolase 1 (Homo sapiens) (UniProt O94782); test: Inhibitors of USP1/UAF1: Pilot qHTS (AID 504865); details: purified USP1/UAF1, Ub-rhodamine cleavage fluorescence; series mostly up to 54.9 µM;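 further: rhodamine fluorescence freed from ubiquitin-rhodamine substrate followed over time; top concentration of the series differs between compounds; on the % scale 0 is the no-effect control and ±100 the full control effect; nearly all actives have a fitted effect of over 35% in size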
Outline: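 USP1/UAF1 complex at 1 nM preincubated 15 min at room temperature with compound, then Ub-Rho substrate added at 150 nM final. Fluorescence (480/540 nm) read kinetically in 50 mM HEPES pH 7.8, 0.5 mM EDTA, 1 mM TCEP, 0.1 mg/ml BSA, 0.01% Tween-20.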

[15] = Primary qHTS for small molecule stabilizers of the endoplasmic reticulum resident proteome: Secreted ER Calcium Modulated Protein (SERCaMP) assay (AID 1508630); details: SH-SY5Y GLuc-SERCaMP (Gaussia luciferase released on ER calcium loss) secretion, thapsigargin, luminescence; series mostly up to 38.4 µM; further: on the % scale 0 is the no-effect control and ±100 the full control effect
Outline: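 GLuc-SERCaMP-expressing SH-SY5Y cells, pretreated 16 h with compound, are challenged with thapsigargin to empty ER calcium stores; after 4 h, coelenterazine is added directly to the medium and luminescence is imaged.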

[16] = target: 3',5'-cyclic-AMP phosphodiesterase 4B (Homo sapiens) (UniProt Q07343); test: qHTS Assay for Inhibitors of PDE-IV (AID 607; active means well fitted activation curve with a large enough effect in the main read-out, with a control signal flat, not every such curve was filed as active; further: % of control where 0% means no effect); details: HEK293 ACTOne CNG channel cells, membrane potential fluorescence; series mostly up to 22.9 µM
Outline: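 The readout is membrane depolarisation from a cAMP-sensing CNG channel, detected with a potential dye at ex 535/em 590. Cells were HEK293-derived (endogenous PDE-IV) at 1000 cells/well, titrated up to 22.9 uM final.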

[17] = target: Cytochrome P450 3A4 (Homo sapiens) (UniProt P08684); test: qHTS Assay for Inhibitors and Substrates of Cytochrome P450 3A4 (AID 884); details: recombinant CYP3A4, Luciferin-PPXE luminescence; series mostly up to 57.1 µM; further: potency means the concentration at half of the fitted maximal effect; nearly all actives have a fitted effect of over 50% in size
Outline: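 20 nM human CYP3A4 with 25 uM Luciferin-PPXE (at KM) in 200 mM KPO4, preincubated 10 min with compound; NADPH regeneration started a 60 min RT reaction. Luciferin detected by luminescence, normalized to 57 uM ketoconazole as full inhibition.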

[18] = measured here: cell count channel max response
[19] = measured here: lipid channel max response

Chain of Ubiquitin carboxyl-terminal hydrolase 1 (Homo sapiens) (O94782 whole entry, looked up): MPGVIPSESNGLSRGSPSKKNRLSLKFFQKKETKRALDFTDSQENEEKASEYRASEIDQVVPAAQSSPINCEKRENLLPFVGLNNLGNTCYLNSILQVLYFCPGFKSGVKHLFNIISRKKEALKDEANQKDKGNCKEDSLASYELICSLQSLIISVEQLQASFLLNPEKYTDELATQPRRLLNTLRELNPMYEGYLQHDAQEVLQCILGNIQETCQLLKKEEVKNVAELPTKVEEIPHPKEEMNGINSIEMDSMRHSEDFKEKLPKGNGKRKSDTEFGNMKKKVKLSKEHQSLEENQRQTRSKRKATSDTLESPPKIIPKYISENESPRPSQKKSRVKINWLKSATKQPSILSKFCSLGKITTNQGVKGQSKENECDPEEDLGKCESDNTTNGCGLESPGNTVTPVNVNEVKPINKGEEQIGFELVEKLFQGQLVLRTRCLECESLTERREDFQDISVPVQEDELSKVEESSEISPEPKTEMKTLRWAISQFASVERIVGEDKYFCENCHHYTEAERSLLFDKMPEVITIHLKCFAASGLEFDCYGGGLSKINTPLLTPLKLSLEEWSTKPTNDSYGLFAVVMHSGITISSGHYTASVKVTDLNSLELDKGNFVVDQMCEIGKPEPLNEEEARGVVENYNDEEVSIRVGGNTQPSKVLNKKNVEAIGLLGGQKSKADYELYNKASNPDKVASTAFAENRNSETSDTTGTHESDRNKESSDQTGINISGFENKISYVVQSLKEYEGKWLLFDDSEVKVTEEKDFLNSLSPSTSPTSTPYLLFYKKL
Chain of Lysosomal acid glucosylceramidase (Homo sapiens) (P04062 whole entry, looked up): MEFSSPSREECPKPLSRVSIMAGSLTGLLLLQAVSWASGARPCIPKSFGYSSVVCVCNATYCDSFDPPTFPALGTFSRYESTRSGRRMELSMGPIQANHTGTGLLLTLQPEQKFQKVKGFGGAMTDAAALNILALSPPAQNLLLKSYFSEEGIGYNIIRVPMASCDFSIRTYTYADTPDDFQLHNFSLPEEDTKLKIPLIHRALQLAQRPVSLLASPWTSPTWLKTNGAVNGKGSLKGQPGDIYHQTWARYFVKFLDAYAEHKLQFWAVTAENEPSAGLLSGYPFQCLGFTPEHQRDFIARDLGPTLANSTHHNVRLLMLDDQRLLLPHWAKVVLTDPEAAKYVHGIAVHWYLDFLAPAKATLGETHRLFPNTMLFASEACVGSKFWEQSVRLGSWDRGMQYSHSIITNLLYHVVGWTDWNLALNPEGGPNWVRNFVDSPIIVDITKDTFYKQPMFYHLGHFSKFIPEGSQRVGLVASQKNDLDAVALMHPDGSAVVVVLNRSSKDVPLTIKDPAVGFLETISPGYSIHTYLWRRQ
Chain of Glucocorticoid receptor (Homo sapiens) (P04150 whole entry, looked up, the tested form may be a part): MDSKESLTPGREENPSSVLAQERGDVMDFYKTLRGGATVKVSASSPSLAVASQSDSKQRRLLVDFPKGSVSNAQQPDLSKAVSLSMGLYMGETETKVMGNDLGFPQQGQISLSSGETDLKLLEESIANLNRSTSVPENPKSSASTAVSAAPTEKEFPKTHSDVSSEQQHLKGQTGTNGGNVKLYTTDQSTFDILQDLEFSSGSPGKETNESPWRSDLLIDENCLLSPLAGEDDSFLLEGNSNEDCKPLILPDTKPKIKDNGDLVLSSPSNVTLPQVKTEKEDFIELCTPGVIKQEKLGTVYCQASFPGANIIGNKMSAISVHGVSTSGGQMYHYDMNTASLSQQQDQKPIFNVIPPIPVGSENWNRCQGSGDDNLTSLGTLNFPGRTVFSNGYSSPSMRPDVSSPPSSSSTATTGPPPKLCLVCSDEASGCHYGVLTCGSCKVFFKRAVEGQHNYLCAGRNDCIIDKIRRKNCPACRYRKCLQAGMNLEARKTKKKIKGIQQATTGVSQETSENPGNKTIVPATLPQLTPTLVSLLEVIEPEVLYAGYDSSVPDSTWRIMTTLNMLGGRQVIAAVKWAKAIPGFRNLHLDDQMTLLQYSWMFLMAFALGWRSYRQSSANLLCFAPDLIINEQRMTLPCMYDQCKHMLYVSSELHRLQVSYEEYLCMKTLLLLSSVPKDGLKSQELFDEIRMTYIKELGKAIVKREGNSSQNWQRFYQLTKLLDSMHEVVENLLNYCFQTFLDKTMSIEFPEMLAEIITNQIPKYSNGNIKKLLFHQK
Chain of Cytochrome P450 1A2 (Homo sapiens) (P05177 whole entry, looked up): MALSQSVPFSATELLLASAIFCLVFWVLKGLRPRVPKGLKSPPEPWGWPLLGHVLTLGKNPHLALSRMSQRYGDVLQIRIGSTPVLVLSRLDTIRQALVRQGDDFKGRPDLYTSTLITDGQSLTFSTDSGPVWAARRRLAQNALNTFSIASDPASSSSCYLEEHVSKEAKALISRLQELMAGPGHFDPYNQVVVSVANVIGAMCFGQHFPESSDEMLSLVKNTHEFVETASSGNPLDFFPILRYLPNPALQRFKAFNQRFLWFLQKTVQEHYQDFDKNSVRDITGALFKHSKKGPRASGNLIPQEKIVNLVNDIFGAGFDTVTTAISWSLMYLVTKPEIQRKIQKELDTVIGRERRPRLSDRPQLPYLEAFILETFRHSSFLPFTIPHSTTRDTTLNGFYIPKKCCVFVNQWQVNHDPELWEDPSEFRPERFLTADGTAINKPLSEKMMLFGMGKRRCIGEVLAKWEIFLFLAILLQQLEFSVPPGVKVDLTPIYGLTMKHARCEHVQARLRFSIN
Chain of Cytochrome P450 3A4 (Homo sapiens) (P08684 whole entry, looked up): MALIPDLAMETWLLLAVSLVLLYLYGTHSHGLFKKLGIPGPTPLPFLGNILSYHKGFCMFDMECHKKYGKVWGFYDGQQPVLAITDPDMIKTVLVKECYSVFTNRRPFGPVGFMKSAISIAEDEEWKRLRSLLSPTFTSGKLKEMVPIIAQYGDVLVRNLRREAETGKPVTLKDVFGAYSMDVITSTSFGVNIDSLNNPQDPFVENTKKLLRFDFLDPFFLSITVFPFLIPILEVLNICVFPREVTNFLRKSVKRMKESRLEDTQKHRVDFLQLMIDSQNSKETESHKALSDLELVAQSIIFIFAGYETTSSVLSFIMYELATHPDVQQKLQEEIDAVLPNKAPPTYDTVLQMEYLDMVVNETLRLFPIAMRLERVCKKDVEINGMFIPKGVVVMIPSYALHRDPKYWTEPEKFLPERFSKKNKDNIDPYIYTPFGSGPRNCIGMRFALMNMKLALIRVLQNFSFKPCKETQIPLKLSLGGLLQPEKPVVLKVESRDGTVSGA
Chain of Dual specificity protein kinase CLK4 (Homo sapiens) (Q9HAZ1 whole entry, looked up): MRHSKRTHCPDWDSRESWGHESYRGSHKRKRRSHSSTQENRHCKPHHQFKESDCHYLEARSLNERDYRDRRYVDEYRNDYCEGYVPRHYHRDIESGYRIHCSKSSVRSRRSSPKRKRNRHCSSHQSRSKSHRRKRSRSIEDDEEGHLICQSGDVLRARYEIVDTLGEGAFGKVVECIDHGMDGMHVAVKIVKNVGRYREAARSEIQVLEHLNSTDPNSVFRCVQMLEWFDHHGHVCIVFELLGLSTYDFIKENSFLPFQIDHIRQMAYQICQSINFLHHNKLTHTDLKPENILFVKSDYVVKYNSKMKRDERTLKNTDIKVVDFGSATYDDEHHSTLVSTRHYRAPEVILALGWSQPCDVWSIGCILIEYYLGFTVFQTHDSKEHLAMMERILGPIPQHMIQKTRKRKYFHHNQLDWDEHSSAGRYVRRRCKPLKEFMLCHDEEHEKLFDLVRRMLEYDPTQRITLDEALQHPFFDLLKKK
Chain of 3',5'-cyclic-AMP phosphodiesterase 4B (Homo sapiens) (Q07343 whole entry, looked up): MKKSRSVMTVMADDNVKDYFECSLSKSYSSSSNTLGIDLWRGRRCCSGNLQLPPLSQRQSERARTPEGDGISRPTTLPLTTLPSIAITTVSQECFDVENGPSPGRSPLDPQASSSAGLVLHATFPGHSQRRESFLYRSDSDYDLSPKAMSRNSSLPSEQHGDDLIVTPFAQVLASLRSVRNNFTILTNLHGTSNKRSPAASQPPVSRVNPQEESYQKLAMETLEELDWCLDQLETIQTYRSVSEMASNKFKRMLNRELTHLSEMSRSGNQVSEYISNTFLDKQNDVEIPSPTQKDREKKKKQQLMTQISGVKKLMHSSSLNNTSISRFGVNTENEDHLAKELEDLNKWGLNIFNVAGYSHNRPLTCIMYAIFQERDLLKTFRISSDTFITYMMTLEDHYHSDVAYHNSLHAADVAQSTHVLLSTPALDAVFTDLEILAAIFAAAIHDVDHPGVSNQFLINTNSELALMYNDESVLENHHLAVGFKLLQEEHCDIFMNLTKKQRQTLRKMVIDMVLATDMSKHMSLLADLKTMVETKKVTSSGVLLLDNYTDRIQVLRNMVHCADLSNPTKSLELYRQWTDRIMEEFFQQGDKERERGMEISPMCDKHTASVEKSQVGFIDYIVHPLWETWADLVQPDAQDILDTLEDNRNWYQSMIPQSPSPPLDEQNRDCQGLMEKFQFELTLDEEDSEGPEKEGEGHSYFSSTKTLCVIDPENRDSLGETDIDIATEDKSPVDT

Compound | Potency [1] | activity change, negative = inhibition [2] | Potency [3] | activity change, negative = inhibition [4] | activity, negative = inhibition [5] | Potency [6] | Potency [7] | outcome [8] | Potency [9] | activity change, negative = inhibition [10] | max response [10, 18] [%] | max response [10, 19] [%] | Potency [11] | Potency [12] | Potency [13] | Potency [14] | Potency [15] | Potency [16] | Potency [17]
COc1cccc(-c2nc(NCc3ccccc3)c3ccccc3n2)c1 | > 11.4 µM (inactive) | -17.6% (inactive) | 3.16 µM (active) | 0.742% (inactive) | -12.9% (inactive) | > 46 µM (inactive) | > 46 µM (inactive) | inactive | inactive | -4.54% (inactive) | 10.5 | 2.86 | 6.31 µM (active) | 6.31 µM (active) | 2.24 µM (active) | inactive | inactive |  | 
CC(=O)NCCNc1cc(-c2ccccc2C(F)(F)F)ncn1 | > 11.4 µM (inactive) | 9.07% (inactive) | 25.1 µM (active) | 15.3% (inactive) | 6.62% (inactive) | > 46 µM (inactive) |  | inactive |  | 0.0704% (inactive) | 5.19 | 3.95 | inactive | inactive | inactive | inactive | inactive | inactive | 
O=c1c(-c2cccs2)nc2cncnc2n1Cc1ccccc1 | > 11.4 µM (inactive) | -16.8% (inactive) | 2.51 µM (active) | 1.15% (inactive) | 7.21% (inactive) | > 9.22 µM (inactive) | > 46 µM (inactive) | inactive | inactive | 1.03% (inactive) | 22.1 | 21.4 | inactive | inactive | inactive | inactive | inactive |  | 6.31 µM (active)
Cc1nc2cnc(N(C)C)nc2n(C2CC2)c1=O | > 11.4 µM (inactive) | -20% (inactive) | 3.98 µM (active) | 4.63% (inactive) | -4.62% (inactive) | > 9.22 µM (inactive) | > 46 µM (inactive) | inactive |  | 5.93% (inactive) | 14.1 | 18.5 | inactive | inactive | inactive | inactive | inactive | inactive | 
Cc1nc2cncnc2n(Cc2ccccc2)c1=O | > 11.4 µM (inactive) | -13.3% (inactive) | 12.6 µM (active) | -2.35% (inactive) | -15.3% (inactive) | > 9.22 µM (inactive) | > 46 µM (inactive) | inactive |  | 1.73% (inactive) | 12.6 | 8.3 | inactive | inactive | inactive | inactive | inactive |  | 
